Assay results: PubChem BioAssay AID2227 (Johns Hopkins Ion Channel Center, 2009)
The campaign covered roughly 310,000 compounds. About 1,300 (0.42%) were called active.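 Rule for the calls: active = B-score of calcium response area above 5 SD of library B-scores, with initial fluorescence ratio within 5 SD of library; inactive = the rest.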 For the sample, actives were picked, then their nearest neighbours and some compounds at random.

What follows are compounds tested against Short transient receptor potential channel 4 (Mus musculus) (UniProt Q9QUQ5) (assay: positive allosteric modulators of TRPC4, primary screen, cell-based, mouse TRPC4beta, HEK293 mu-opioid, Fluo-4 calcium (AID 2227;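 for B-score: B-score of integrated fluorescence ratio over time as area under calcium response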)). Details: DAMGO EC20, Fluo-4 Ca2+ flux, at 10 µM; stronger effect = higher value.
Sequence of Short transient receptor potential channel 4 (Mus musculus) (Q9QUQ5 whole entry, looked up): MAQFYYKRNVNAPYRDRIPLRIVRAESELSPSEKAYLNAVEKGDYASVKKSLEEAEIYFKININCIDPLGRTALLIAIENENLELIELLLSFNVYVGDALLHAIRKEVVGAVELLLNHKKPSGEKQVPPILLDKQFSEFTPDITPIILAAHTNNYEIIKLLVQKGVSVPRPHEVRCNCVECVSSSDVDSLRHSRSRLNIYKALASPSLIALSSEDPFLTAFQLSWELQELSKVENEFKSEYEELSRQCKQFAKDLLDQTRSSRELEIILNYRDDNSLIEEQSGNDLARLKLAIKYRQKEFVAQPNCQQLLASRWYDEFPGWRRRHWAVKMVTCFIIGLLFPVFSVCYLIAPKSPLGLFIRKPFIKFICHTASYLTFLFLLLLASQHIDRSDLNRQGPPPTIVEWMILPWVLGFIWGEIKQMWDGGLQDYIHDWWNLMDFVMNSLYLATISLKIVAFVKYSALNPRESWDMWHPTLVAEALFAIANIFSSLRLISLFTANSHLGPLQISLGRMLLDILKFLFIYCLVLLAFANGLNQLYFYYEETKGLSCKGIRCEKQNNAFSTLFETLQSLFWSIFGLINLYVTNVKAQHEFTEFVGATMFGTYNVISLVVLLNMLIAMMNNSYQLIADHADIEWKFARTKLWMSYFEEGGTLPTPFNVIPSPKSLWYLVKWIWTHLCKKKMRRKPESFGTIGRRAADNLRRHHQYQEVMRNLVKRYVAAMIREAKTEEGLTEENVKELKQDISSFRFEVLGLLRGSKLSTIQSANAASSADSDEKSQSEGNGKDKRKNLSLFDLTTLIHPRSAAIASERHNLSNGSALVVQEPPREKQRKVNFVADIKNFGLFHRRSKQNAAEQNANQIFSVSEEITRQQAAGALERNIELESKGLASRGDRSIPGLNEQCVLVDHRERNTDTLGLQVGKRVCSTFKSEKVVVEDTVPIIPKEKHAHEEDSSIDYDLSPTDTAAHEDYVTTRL

Compound	B-score
NC(=O)C1=C[C@H](c2csc3ccccc23)C[C@H](OCc2ccc(CO)cc2)O1	inactive
CC(=O)c1ccc(N2CCN(C(=O)C3CCN(S(=O)(=O)c4ccc5c(c4)CC(C)N5C(=O)C4CC4)CC3)CC2)cc1 (centres undefined)	19 (active)
CCC(C)Sc1nc2c(cnn2-c2ccc(F)cc2)c(=O)[nH]1 (centres undefined)	inactive
CCN(CC)CCNc1ccc(Cl)cc1[N+](=O)[O-]	20 (active)
CC1(C)CC(=O)C(N=Nc2c(F)cccc2F)=C(O)C1	inactive
C[C@]12C=CC(=O)C=C1CC[C@@H]1[C@@H]2C(=O)C[C@@]2(C)[C@H]1CC[C@]2(O)C(=O)CO	inactive
O=C1c2ccccc2C(=O)c2c1cccc2N1CCN(CCO)CC1	inactive
O=C1/C(=C\c2ccsc2)NC(=S)N1c1ccccc1	inactive
Cc1cccc(N2C(=O)SC(SC(=Nc3ccccc3)Nc3ccccc3)C2=O)c1 (centres undefined)	inactive
CCOC(=O)C1=C(NC(=S)NC(=O)c2ccccc2)c2ccccc2CC1(C)C	25 (active)
N=c1c2c3c(sc2ncn1N)CCCC3	inactive
COc1cc(NS(=O)(=O)c2ccc(NC(=S)NC(=O)c3ccccc3)cc2)nc(OC)n1	inactive
O=C(c1ccc(F)cc1)c1c[nH]c(C(=O)NCc2cccnc2)c1	inactive
CCOc1ccc(-c2nc(N)ncc2-c2ccccc2OC)c(O)c1	inactive
Cc1c(C(=O)NCCN2C(=O)S/C(=C\c3cccs3)C2=O)cccc1[N+](=O)[O-]	inactive
N=c1c2c3c(sc2ncn1N)CCCCC3	10 (active)
Cc1ccc(/C=N/NC(=S)Nc2cccc(S(=O)(=O)N(C)C)c2)o1	inactive
CCOc1ccc(S(=O)(=O)NCCCn2ccnc2)cc1NC(C)=O	inactive
CC(=O)Nc1ccc(N2CCOCC2)c(C(=O)Nc2cccc(C)c2)c1	inactive
CN1CCC(=O)N([C@H](CO)Cc2ccccc2)CC1	inactive
O=C(/C=C/c1ccc(Cl)c([N+](=O)[O-])c1)c1cccnc1	inactive
CCn1cc(C(=O)N2CCN(Cc3ccc4c(c3)OCO4)CC2)c2cc(OC)c(OC)cc2c1=O	inactive
Cc1sc2nc(SCCO)n(-c3ccccc3)c(=O)c2c1C	inactive

Compound	B-score
Cc1cccc(NC(=O)c2cc([N+](=O)[O-])ccc2N2CCN(C)CC2)c1	21 (active)
Cc1c(-c2nn(C)c(=O)c3ccccc23)oc2ccc(F)cc2c1=O	inactive
COc1ccc(N2CCN(S(=O)(=O)CCNC(=O)C34CC5CC(CC(C5)C3)C4)CC2)cc1	inactive
CCCCOc1ccc(CSC(=N)N)cc1[N+](=O)[O-]	21 (active)
NS(=O)(=O)c1ccc(NC(=O)COC(=O)c2cc3ccccc3oc2=O)cc1	inactive
O=C(NCCN1CCOCC1)c1cc(Sc2cccc(Cl)c2)nc2ccccc12	inactive
CCCOc1ccc(Cn2ccnc2)cc1[N+](=O)[O-]	inactive
C/C(=C/c1ccccc1)C(=O)N1CCN(c2ccccc2)CC1	inactive
O=[N+]([O-])c1cc(S(=O)(=O)CCCN2CCOCC2)ccc1F	inactive
CC(=O)N1c2ccc(S(=O)(=O)N3CCC(C(=O)N4CCN(c5ccccc5)CC4)CC3)cc2CC1C (centres undefined)	inactive
CCCc1nc2scc(-c3ccc(C)cc3)c2c(=O)n1N	inactive
O=C(O)c1cc2ccccc2c(=O)s1	inactive
CCn1c2ccccc2c2cc(NC(=O)COC(=O)c3cc(S(=O)(=O)N4CCCCC4)ccc3Cl)ccc21	inactive
CCOc1cc(C(=S)N2CCOCC2)ccc1O	inactive
CCc1c(C)nc2c(-c3ccccc3)c(C)nn2c1Nc1ccc(NC(C)=O)cc1	27 (active)
O=C(Nc1nnc(SCc2ccccc2Cl)s1)c1cccc([N+](=O)[O-])c1	12 (active)
O=C(c1cc(Cl)cc(Cl)c1)N1CCC(=O)N(C(COCc2ccccc2)Cc2ccccc2)CC1 (centres undefined)	12 (active)
O=C(NCCc1ccccc1)C1CC1	inactive
CN1CCN(c2cc3c(cc2F)c(=O)c(C(=O)O)cn3CCF)CC1	inactive
CC1CC(C)CN(CCOc2cccc3ccccc23)C1 (centres undefined)	11 (active)
CCOc1ccccc1NS(=O)(=O)c1c[nH]c(C(=O)OC)c1	inactive
CC(NC(=O)COc1ccc(-c2ccccc2)cc1)C1CCCO1 (centres undefined)	inactive
CN(C)CCCSc1ccccc1NC(=O)/C=C/c1ccccc1	inactive

Compound	B-score
CN(C)CCCNC(=O)/C=C/c1ccc(OCc2c(F)cccc2Cl)cc1	16 (active)
CCOC(=O)C1CCCN(CCSc2ccc(C)cc2)C1 (centres undefined)	inactive
O=C(/C=C/c1ccc(Cl)c([N+](=O)[O-])c1)c1ccc(O)cc1	inactive
Cc1cccc(OCCCC(=O)Nc2ccc(S(=O)(=O)N3CCCC3)cc2)c1	inactive
Cc1ccc(S(=O)(=O)N2CCN(Cc3cccc(C)c3O)CC2)cc1	inactive
Cc1cc(Nc2cccc(F)c2)n2ncnc2n1	inactive
CCCCN(C)CCNC(=O)C1CCCN(S(=O)(=O)c2cccc3nsnc23)C1 (centres undefined)	25 (active)
Cc1cccc(Cn2c(N3CCN(c4ccccc4)CC3)nc3c2c(=O)n(C)c(=O)n3C)c1	41 (active)
COc1cc(C(=S)N2CCOCC2)ccc1O	42 (active)
COc1ccc(OC)c(S(=O)(=O)N2CCCC(C(=O)NCCc3ccccc3)C2)c1 (centres undefined)	inactive
N#Cc1ncc(C(F)(F)F)cc1Oc1cccnc1	inactive
COC(=O)C1=C(C)NC(=O)CC1c1ccccc1OC (centres undefined)	inactive
CC(=C1C(=O)c2ccccc2C1=O)N1CCN(c2ccccn2)CC1	inactive
Cc1ccc(Cl)cc1NC(=O)CN1CCN(S(=O)(=O)N2CCOCC2)CC1	inactive
COc1ccccc1NC(=O)Nc1nc(CC(=O)Nc2ccccc2F)cs1	inactive
CCOC(=O)c1ccc(-c2ccc(C(=O)Nc3cccnc3)o2)cc1	inactive
Cc1cc(-c2ccccc2)n2nc(C)c(-c3ccccc3)c2n1	inactive
C=CCNC(=O)CC12CC3CC(C1)CC(CC(=O)NCC=C)(C3)C2	inactive
Cc1ncc([N+](=O)[O-])n1CCOC(=O)c1ccc(Br)cc1	inactive
CN(C)CCn1c(=S)[nH]c2ccc(Cl)cc2c1=O	14 (active)
O=C1CSC(c2ccc(Cl)cc2)N1 (centres undefined)	inactive
Cc1ccc(NC(=S)NC(=O)c2ccc(-c3ccccc3)cc2)cc1	inactive
O=C(N/N=C/c1ccc(OCC2COCCO2)cc1)c1ccc(Br)cc1 (centres undefined)	inactive
